Mdm2 MdmX PPI: human Mdm2/MdmX binding inhibition; O15151+Q00987; inhibition, % at 8 µM; AID 485346; SaOS-2 split-luciferase Mdm2/MdmX complementation, luminescence; actives 3% (n = 330,000);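 active = inhibition of at least 50% at 8 µM in the primary screen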
Target sequence (O15151 whole entry, looked up): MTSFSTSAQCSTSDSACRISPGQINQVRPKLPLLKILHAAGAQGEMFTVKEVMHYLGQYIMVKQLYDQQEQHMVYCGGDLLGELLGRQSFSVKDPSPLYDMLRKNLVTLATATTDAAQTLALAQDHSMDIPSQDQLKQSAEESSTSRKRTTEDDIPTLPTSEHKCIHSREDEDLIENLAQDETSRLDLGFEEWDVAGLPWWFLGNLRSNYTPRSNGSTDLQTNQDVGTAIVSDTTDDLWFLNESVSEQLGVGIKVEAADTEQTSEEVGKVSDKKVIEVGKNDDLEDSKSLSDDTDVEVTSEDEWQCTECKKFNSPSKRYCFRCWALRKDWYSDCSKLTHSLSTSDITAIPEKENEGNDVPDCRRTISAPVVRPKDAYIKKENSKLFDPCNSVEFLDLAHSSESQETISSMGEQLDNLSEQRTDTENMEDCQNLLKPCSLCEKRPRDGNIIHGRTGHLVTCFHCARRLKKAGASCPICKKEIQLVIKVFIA
Target sequence (Q00987 whole entry, looked up): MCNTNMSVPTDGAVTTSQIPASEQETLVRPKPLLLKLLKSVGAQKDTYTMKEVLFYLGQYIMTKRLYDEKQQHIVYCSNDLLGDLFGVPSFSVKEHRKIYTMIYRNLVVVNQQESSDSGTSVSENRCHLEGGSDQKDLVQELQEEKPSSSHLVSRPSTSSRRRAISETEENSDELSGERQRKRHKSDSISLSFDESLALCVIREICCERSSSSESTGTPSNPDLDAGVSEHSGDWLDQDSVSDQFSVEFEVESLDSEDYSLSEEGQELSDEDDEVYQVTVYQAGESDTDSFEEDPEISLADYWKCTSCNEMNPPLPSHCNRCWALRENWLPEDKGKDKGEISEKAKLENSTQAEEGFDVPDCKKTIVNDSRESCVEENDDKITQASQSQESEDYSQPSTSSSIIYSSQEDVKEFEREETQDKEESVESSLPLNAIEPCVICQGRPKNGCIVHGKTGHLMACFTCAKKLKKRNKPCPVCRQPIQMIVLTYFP
Beta apoptosis: beta cell apoptosis inhibition. INS-1E cytokine-induced death, ATP luminescence, 48 h; percent of positive-control rescue, neutral wells zero. protection from apoptosis, % (concentration not given with the values). actives 0.8% (n = 300,000). AID 435005;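 active = Every replicate reaches about 75%, or at least half do and their mean reaches it too, limit read from the data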;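 note: 0% = cytokine-treated negative control wells and 100% = positive control rescue; higher means more ATP so stronger rescue from cytokine killing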
MPTP inh: blocks calcium-induced mitochondrial swelling; isolated mouse mitochondria, Ca2+ swelling absorbance, 30 min; inhibition, % at 10 µM; actives 1.4% (n = 360,000);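 active = inhibition of 50% or more, scaled per plate between neutral and stimulator controls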;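 note: 0% = DMSO wells given calcium and 100% = 1 mM EGTA wells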
GRIN3A LBD mod: NR3A (human) ligand-binding domain modulation; NR3A LBD differential scanning fluorimetry, Tm shift; 0% = protein alone, 100% = glycine-bound protein; Tm shift relative to glycine control, % at 25 µM; actives 2.5% (n = 340,000); AID 1259313;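 active = melting temperature shift of at least 10% of the positive control shift, at one fixed dose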
CSC inhib: cancer stem cell inhibition | cancer stem cell-like cells viability, luminescence | inhibition, % at 7.5 µM | actives 1.1% (n = 300,000) | AID 2717; in the data active = inhibition above about 75%; tested in HMLE shEcad cells
SKKanGAS inh: blocks kanamycin growth of S. pyogenes SKKanGAS strain. BacTiter-Glo, 6 h. inhibition, % at 7.5 µM. actives 1.3% (n = 300,000). AID 1662;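 active = mean replicate score, as percent of positive control median, at least 50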;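 note: strain carries kanamycin resistance gene driven by streptokinase promoter and grows in 40 µg/ml kanamycin; loss of luminescence reflects streptokinase promoter inhibition or plain growth inhibition; 0% = median of DMSO wells and 100% = positive control at its reference dose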
Mdm2-MdmX conf: confirmation of human Mdm2/MdmX interaction inhibitors; shares compounds with Mdm2 MdmX PPI; Mdm2-MdmX binding, luminescent assay; inhibition, % at 8 µM; actives 55% (n = 10,000); AID 489028; in the data active = inhibition above about 40%
FLuc counter: inhibits full-length luciferase, flagging false Mdm2/MdmX hits; shares compounds with Mdm2 MdmX PPI; AID 504607; SaOS-2 full-length luciferase counterscreen, luminescence; inhibition, % at 8 µM; actives 77% (n = 6,200);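 active = mean inhibition at 8 µM reaching about 37%, which flags the compound as non-specific, limit read from the data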;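 note: p53-null SaOS-2 cells with luciferase driven by a doxycycline-inducible promoter; compound on cells about two nights before reading with doxycycline added after day one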
* marks the source's active call; other numbers are inactive results. An excerpt weighted towards active compounds, which were near 6.9% of everything screened.

Screening C=C1CCC[C@]2(C)C[C@H]3OC(=O)C(CNC(C)(CO)CO)[C@H]3CC12 (stereo not given in full) returned Mdm2 MdmX PPI 63*, Beta apoptosis -39, MPTP inh 3, GRIN3A LBD mod 1, CSC inhib 10, SKKanGAS inh -2, Mdm2-MdmX conf 31 and FLuc counter 55*.
For COC(=O)c1cc(Br)ccc1NC(=O)CCNC(=O)c1ccco1 the results were Mdm2 MdmX PPI -17, MPTP inh -1, GRIN3A LBD mod -5, CSC inhib -16 and SKKanGAS inh -4.
For O=C(CN1C(=O)S/C(=C/c2ccncc2)C1=O)N1CCOCC1 the results were Mdm2 MdmX PPI 65*, Beta apoptosis -8, MPTP inh 1, GRIN3A LBD mod 3, CSC inhib -5, SKKanGAS inh -1 and Mdm2-MdmX conf -21.
For COc1cc2c(cc1NC(=O)CN1C(=O)NC3(CCc4ccccc43)C1=O)oc1ccccc12 (stereo not given) the results were Mdm2 MdmX PPI 69*, Beta apoptosis 9, MPTP inh 1, GRIN3A LBD mod 2, CSC inhib 66, SKKanGAS inh 43 and Mdm2-MdmX conf 13.
For O=C(Nc1ccncc1)c1ccccc1F the results were Mdm2 MdmX PPI 51*, Beta apoptosis 1, MPTP inh 0, GRIN3A LBD mod 1, CSC inhib -2, SKKanGAS inh 2 and Mdm2-MdmX conf 31.
For CCc1sc(C(=O)Nc2cc(S(=O)(=O)N3CCOCC3)ccc2OC)cc1C the results were Mdm2 MdmX PPI 1, Beta apoptosis -1, MPTP inh 0, GRIN3A LBD mod 1 and CSC inhib -12.
CC/C(=C\C1CCCCC1)C(NP(=O)(c1ccccc1)c1ccccc1)c1ccccc1 (stereo not given) was read as Mdm2 MdmX PPI 55*, Beta apoptosis 6, MPTP inh 0, GRIN3A LBD mod 5, CSC inhib 126*, SKKanGAS inh 101* and Mdm2-MdmX conf 15.
Cc1ccc(C(=O)c2ccccc2C(=O)OCC(=O)Nc2ccc(SC(F)F)cc2)cc1 was read as Mdm2 MdmX PPI 24, Beta apoptosis 1, MPTP inh 2, GRIN3A LBD mod -486, CSC inhib -3 and SKKanGAS inh 7.
`O=C(O)c1ccc(S(=O)(=O)N2CCCc3ccccc32)cc1` gave Mdm2 MdmX PPI 10, Beta apoptosis 3, MPTP inh 0, GRIN3A LBD mod 2, CSC inhib 5 and SKKanGAS inh 6.
`NC(=O)c1ccsc1NC(=O)c1ccc(S(=O)(=O)N2CCCc3ccccc32)cc1` gave Mdm2 MdmX PPI 59*, MPTP inh 2, GRIN3A LBD mod 16*, CSC inhib 48, SKKanGAS inh 28 and Mdm2-MdmX conf 1.
COc1ccc(N(Cc2cc3cc(OC)ccc3[nH]c2=O)S(=O)(=O)c2ccc(NC(C)=O)cc2)cc1 was read as Mdm2 MdmX PPI 77*, Beta apoptosis 3, MPTP inh -2, GRIN3A LBD mod -14, CSC inhib 33, SKKanGAS inh 12, Mdm2-MdmX conf 71* and FLuc counter 65*.
`COc1ccc(/C=C/C(=O)OCC(=O)NCCCc2ccccc2)cc1OC` gave Mdm2 MdmX PPI 3, Beta apoptosis -7, MPTP inh 0, GRIN3A LBD mod -2 and CSC inhib -13.
CCCCc1c(C(=O)O)cc(OC)cc1C(=O)O was read as Mdm2 MdmX PPI 18, Beta apoptosis -5, MPTP inh -1, GRIN3A LBD mod 0, CSC inhib -5 and SKKanGAS inh -8.
Screening Cc1ccccc1OCC(=O)NNC(=O)Cn1[nH]c(=O)c2ccccc2c1=O returned Mdm2 MdmX PPI 6, Beta apoptosis -10, MPTP inh 0, GRIN3A LBD mod -2 and CSC inhib -9.
Screening O=C(Nc1ccc(S(=O)(=O)N2CCCC2)cc1)c1ccccc1 returned Mdm2 MdmX PPI 16, MPTP inh -2, GRIN3A LBD mod 1, CSC inhib 2 and SKKanGAS inh 2.
Screening Cc1onc(-c2c(Cl)cccc2Cl)c1C(=O)N/N=C(\N)COc1ccc(Cl)cc1 returned Mdm2 MdmX PPI 72*, Beta apoptosis 91*, MPTP inh 7, GRIN3A LBD mod -14, CSC inhib 101*, SKKanGAS inh 11, Mdm2-MdmX conf 82* and FLuc counter 40*.
CCOC(=O)c1ccc(-c2ccc(/C=N/NC(=O)CN(c3ccccc3Br)S(C)(=O)=O)o2)cc1 was read as Mdm2 MdmX PPI 51*, Beta apoptosis 8, MPTP inh 1, GRIN3A LBD mod 12*, CSC inhib 41, SKKanGAS inh 30 and Mdm2-MdmX conf -4.
`Cc1cc(C)n(-c2nnc(NC(C)(C)C)nn2)n1` gave Mdm2 MdmX PPI 2, Beta apoptosis -3, MPTP inh 2, GRIN3A LBD mod 2, CSC inhib -1 and SKKanGAS inh 2.
`CC1CCc2sc(C(=O)NC3CCN(Cc4ccccc4)CC3)cc2C1` (stereo not given) gave Mdm2 MdmX PPI 33, Beta apoptosis 1, MPTP inh 1, GRIN3A LBD mod -1 and CSC inhib 29.
`CCN(CC(=O)Nc1c(F)cccc1F)C(=O)Cc1csc(-c2ccccc2)n1` gave Mdm2 MdmX PPI 35, Beta apoptosis -2, MPTP inh -3, GRIN3A LBD mod 0, CSC inhib -21 and SKKanGAS inh -6.
CCN1CCCC1CNC(=O)c1cc([N+](=O)[O-])c(N(C)C)cc1OC (stereo not given) was read as Mdm2 MdmX PPI 3, Beta apoptosis -4, MPTP inh 1, GRIN3A LBD mod 2, CSC inhib 6 and SKKanGAS inh 1.
Screening O=C(NC1=C(NC2CCS(=O)(=O)C2)C(=O)c2ccccc2C1=O)c1ccccc1 (stereo not given) returned Mdm2 MdmX PPI 90*, Beta apoptosis 41, MPTP inh 0, GRIN3A LBD mod 0, CSC inhib 45, SKKanGAS inh 26, Mdm2-MdmX conf 60* and FLuc counter 49*.
CCN(CC)S(=O)(=O)c1ccc(N2CCOCC2)c(NC(=O)c2[nH]c(C)c(C(C)=O)c2C)c1 was read as Mdm2 MdmX PPI 83*, Beta apoptosis 0, MPTP inh -1, GRIN3A LBD mod 0, CSC inhib -14, Mdm2-MdmX conf 41* and FLuc counter 68*.
For O=C(NC(=S)NC1CCCCC1)c1ccc(F)cc1 the results were Mdm2 MdmX PPI -28, Beta apoptosis 0, MPTP inh 2, GRIN3A LBD mod 4, CSC inhib 13 and SKKanGAS inh -3.
`CC1CCCC(NC(=O)CSc2nncs2)C1C` (stereo not given) gave Mdm2 MdmX PPI -1, Beta apoptosis -1, MPTP inh -1, GRIN3A LBD mod 1 and CSC inhib 3.
